The text below walks through data of PubChem BioAssay AID624256 (NMMLSC, 2012).

In all, about 360,000 compounds went through this assay and about 3,700 (1%) were called active. Inconclusive results (about 2%) are left out.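 How the source made its calls: active means normalized GFP-positive differentiation at or above the plate's own cutoff, the solvent-only control mean plus 3 SD; inconclusive means no clear call, values can overlap the other calls; inactive means the rest.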 Many of the other results were omitted from the sample, so actives are more common in it than they were.

The nature of this assay: induction of myeloid progenitor differentiation, primary screen, cell-based, flow cytometry, MLPCN library (AID 624256).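 On GFP+ MAC1+ double positive: cells exposed to compound for four days before flow analysis.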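 On normalized GFP-positive differentiation: cells exposed to compound for four days before flow analysis; 0% = DMSO wells and 100% = fulvestrant positive control at 5 µM.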 The conditions noted are these: ER-HoxA9 myeloid progenitors, lysozyme-GFP differentiation, at 10 µM; GFP+ MAC1+ double positive: measured here: differentiation confirmed by MAC1 staining, stronger effect = higher value; normalized GFP-positive differentiation: stronger effect = higher value.
With `Cc1cccnc1C(NC(=O)C1CCN(Cc2ccc(Cl)c(Cl)c2)CC1)c1ccc(Cl)cc1` (stereo unspecified), the GFP+ MAC1+ double positive was determined as 0.8% and the compound was classed as inactive.
For the compound `O=C(NC1C2CC3CC(C2)CC1C3)c1ccc(N2CCNCC2)c([N+](=O)[O-])c1` (stereo unspecified), the GFP+ MAC1+ double positive was determined as 0.8% and the normalized GFP-positive differentiation is 16.7% (active).
As to `COc1ccc(CCN=C2SCC(=O)N2Cc2ccccc2)cc1OC`, the GFP+ MAC1+ double positive was 0.1% and the result was inactive.
On to `C=C1C(=O)[C@]23C[C@H]1CCC2[C@@]1(C)C(C[C@@H]3O)[C@](C)(C(=O)O)CC[C@@H]1O` (stereo partly specified), for which the GFP+ MAC1+ double positive turned out to be 3.8% and the normalized GFP-positive differentiation was 13.1% (active).
In the case of `CC(C)c1cc(Cn2c3ccccc3c(=O)n2C(C)Cn2cc(C3CC3)nn2)on1` (stereo unspecified), the GFP+ MAC1+ double positive was found to be 2.6% and the compound was classed as inactive.
For `CCOc1ccc(CCNC(=O)Nc2ccccc2)cc1OCC`, in that order: 0.6% and “inactive”.
For `CC(C)C1Cc2[nH][nH]c(=O)c2C(c2ccc(Cl)cc2)O1` (stereo unspecified), in that order: 1.1% and “inactive”.
`CC1CCCC(NC(=O)CN2CCN(Cc3ccc(Cl)cc3)C2=O)C1C` (stereo unspecified): the GFP+ MAC1+ double positive was 11.3% and the normalized GFP-positive differentiation is 111% (active).
As for `O=S1(=O)CCN2C(=N1)SC1=C2CCN(Cc2ccccc2)C1`, the GFP+ MAC1+ double positive worked out at 0.5% and the call was inactive.
As for `Nc1ncnc2c1ncn2[C@@H]1O[C@H](C(=O)N2CCCN(Cc3ccccc3F)CC2)[C@@H](O)[C@H]1O`, the GFP+ MAC1+ double positive was determined as 1.3% and the outcome was inactive.
In the case of `Cc1nc(Nc2ccccc2F)c2nnn(Cc3ccccc3Cl)c2n1`, the GFP+ MAC1+ double positive was determined as 0.5% and the outcome was inactive.
The corresponding values for `COC(=O)Cc1ccc(NC(=S)NCc2ccco2)cc1` are 0.6% and “inactive”.
For `CCOC(=O)C1=CC[C@@H](c2ccncc2)N(S(=O)(=O)c2ccc(C)cc2)C1`, in that order: 1.2% and “inactive”.
For `OC(c1ccc(Cl)c(F)c1)c1ncc(-c2ccccc2Cl)[nH]1` (stereo unspecified), in that order: 1.3% and “inactive”.
As for `COc1ccc(CC(N)c2csc(NC(=O)Cc3ccccc3)n2)cc1` (stereo unspecified), the GFP+ MAC1+ double positive was determined as 0.8% and the outcome was inactive.
Take `Cc1ccc(S(=O)(=O)N2CCCCC2)cc1NC(=O)c1cccnc1`: the GFP+ MAC1+ double positive was determined as 1.2% and the compound was called inactive.
Take `CCCOc1ccc(C2=CSC3=NCCN23)cc1Cl`: the GFP+ MAC1+ double positive was found to be 0.8% and the call was inactive.
Turning to `CCc1noc(C)c1C(=O)OCC(=O)c1ccc(NC(=O)CC(C)C)cc1`, the GFP+ MAC1+ double positive was 1.1% and the compound was classed as inactive.
The corresponding values for `CCOc1ccc(CCN2C(=S)N([C@@H](CC(C)C)CN3CCC[C@@H]3CN3C(=S)NC[C@@H]3Cc3ccc(O)cc3)C[C@@H]2CC(C)C)cc1` are 0.7% and “inactive”.
Regarding `O=C(Cn1cc(-c2nnnn2-c2ccc(Cl)cc2)c(=O)c2ccccc21)c1ccccc1`, the GFP+ MAC1+ double positive amounted to 7.2% and the normalized GFP-positive differentiation is 37.5% (active).
For `Cc1nc2c(OCC(=O)C(C)(C)C)cccn2c1N(C)Cc1cccs1`, the GFP+ MAC1+ double positive is 2.1% and the result was inactive.
As for `CN(CC(=O)Nc1ccc(Cl)c(C(F)(F)F)c1)C(=O)CCC(=O)c1ccccc1`, the GFP+ MAC1+ double positive was found to be 1% and the call was inactive.
For the compound `Cc1cccc(N2CCN(C(=O)c3cccc(S(=O)(=O)N4CCc5ccccc5C4)c3)CC2C)c1` (stereo unspecified), the GFP+ MAC1+ double positive turned out to be 7.3% and the normalized GFP-positive differentiation was 31.5% (active).
For `CSCCC(c1nnnn1Cc1ccccc1)N1CCN(C/C=C/c2ccccc2)CC1` (stereo unspecified), the GFP+ MAC1+ double positive was determined as 1.1% and the outcome was inactive.
Take `CC(C)C[C@H]1CNC(=O)C(=O)N1C[C@H]1CCCN1C[C@H](Cc1ccc(O)cc1)N1C[C@H](CC(C)C)N(CC2CCCCCC2)C(=O)C1=O`: the GFP+ MAC1+ double positive came to 1.3% and the result was inactive.
As for `N#CC1=C(N)Oc2c(sc3ccccc23)C1c1ccco1` (stereo unspecified), the GFP+ MAC1+ double positive is 2.5% and the normalized GFP-positive differentiation was 197% (active).
Regarding `COc1ccc(C2C3=C(CCCC3=O)N(CC(=O)O)C3=C2C(=O)CCC3)cc1`, the GFP+ MAC1+ double positive was 17.3% and the normalized GFP-positive differentiation is 322% (active).
As for `CCN(CC)c1ccc2cc(C(=O)O)c(=O)oc2c1`, the GFP+ MAC1+ double positive was determined as 2.8% and the normalized GFP-positive differentiation was 30.9% (active).
For the compound `Cc1cccc(C)c1NC(=O)C(c1cccc(F)c1)N1CCN(C)CC1` (stereo unspecified), the GFP+ MAC1+ double positive was found to be 2.3% and the result was inactive.
With `N#CCCN(C(=O)COC(=O)c1ccc2c(c1)OCCO2)c1ccccc1`, the GFP+ MAC1+ double positive amounted to 0.7% and the call was inactive.
For `COC(=O)[C@@]1(Sc2ccc(C)cc2)CC(=O)N(c2cccc(SC)c2)[C@@H]1c1ccccc1`, in that order: 0.4% and “inactive”.
In the case of `COc1cc(/C=C2/C(=O)NN(c3cccc(Cl)c3)C2=O)cc(Br)c1O`, the GFP+ MAC1+ double positive stood at 11.4% and the normalized GFP-positive differentiation is 287% (active).
For `O=c1nc(NO)ccn1C1CCCO1` (stereo unspecified), the GFP+ MAC1+ double positive worked out at 1.8% and the compound was classed as inactive.
For `CCCCCn1nnnc1-c1nc2cc3ccccc3cc2[nH]c1=O`, in that order: 1.8% and “inactive”.
Turning to `CN(C)C(CNC(=O)c1cccc(S(=O)(=O)N2CCc3ccccc3C2)c1)c1ccccc1` (stereo unspecified), the GFP+ MAC1+ double positive came to 0.7% and the result was inactive.
The corresponding values for `CC(C)n1c(CN2CCN(Cc3ccccc3)CC2)nc2ccccc21` are 0.1% and “inactive”.
For `CC(C)OC(=O)CC(=O)CC(O)c1cccc([N+](=O)[O-])c1` (stereo unspecified), in that order: 3.1% and “inactive”.
As for `C=CCn1c(SCc2cccc(F)c2)nc2cc(C(=O)N3CCC(C(N)=O)CC3)ccc2c1=O`, the GFP+ MAC1+ double positive was found to be 0.5% and the outcome was inactive.
Turning to `CC1(C(=O)OCC(=O)Nc2ncc(Cl)cc2Cl)CC1(Cl)Cl` (stereo unspecified), the GFP+ MAC1+ double positive turned out to be 0.3% and the compound was called inactive.
Turning to `COc1c(C(=O)N2CCCC2)ccc2ccccc12`, the GFP+ MAC1+ double positive turned out to be 0.8% and the result was inactive.
For `C[C@H](NC(=O)[C@@H]1CCCN1C(=O)[C@@H]1CCCN1C(=O)c1ccccc1)c1ccccc1`, in that order: 0.7% and “inactive”.
The corresponding values for `CC(C)NC(=O)C1(C)CCCCN1Cc1cccc(C(F)(F)F)c1` (stereo unspecified) are 1.4% and “inactive”.
For `CN(Cc1cn(Cc2ccc(C(F)(F)F)cc2)nn1)C1CN(Cc2cn(Cc3ccc(C(F)(F)F)cc3)nn2)S(=O)(=O)C1` (stereo unspecified), in that order: 1.6% and “inactive”.
Consider `COc1cc(/C=C2/SC(=S)N(Cc3ccccc3)C2=O)cc(OC)c1O`, for which the GFP+ MAC1+ double positive is 6.9% and the normalized GFP-positive differentiation was 111% (active).
Regarding `CNc1nc(=O)n(C2CCCO2)cc1C` (stereo unspecified), the GFP+ MAC1+ double positive came to 23.7% and the normalized GFP-positive differentiation is 172% (active).
As to `CC(C)CN1C(=O)CN(S(C)(=O)=O)CC1(C)C(=O)NCc1ccccc1` (stereo unspecified), the GFP+ MAC1+ double positive was determined as 1.1% and the compound was called inactive.
On to `CC(C)Nc1nc(NCCOc2ccccc2Cl)c2sccc2n1`, for which the GFP+ MAC1+ double positive is 1% and the compound was classed as inactive.
`COc1ccc(Sc2ccc(NC(=O)c3cccc(Cl)c3)cc2C#N)cc1`: the GFP+ MAC1+ double positive worked out at 1.1% and the outcome was inactive.
Consider `CC(C)c1nc2ccc(C(=O)O)cc2[nH]1`, for which the GFP+ MAC1+ double positive came out at 15% and the normalized GFP-positive differentiation is 15.9% (active).
On to `Cc1ccc(C)c(S(=O)(=O)N2CCN(C(=O)Nc3ccccc3)CC2)c1`, for which the GFP+ MAC1+ double positive amounted to 0.3% and the compound was classed as inactive.
Take `CN(Cc1ccccc1F)c1cc2c(c3c1ccn3C)C1CCC2O1` (stereo unspecified): the GFP+ MAC1+ double positive was 2.1% and the compound was classed as inactive.
The corresponding values for `COc1cccc(/C=C2\Sc3ccc(C(=O)NCC4CCCO4)cc3N(C)C2=O)c1` (stereo unspecified) are 3.7% and “inactive”.
On to `Cc1ccc(NC(=O)C(C)OC(=O)C2CC3CCCC(C2)C3=O)cc1S(=O)(=O)N1CCOCC1` (stereo unspecified), for which the GFP+ MAC1+ double positive was 0.8% and the compound was classed as inactive.
